In assay [1] the target is PGR (gene 5241) (UniProt P06401). Put plainly: TOX21_PR_LUC_Followup_Agonist: Tox21 HEK293 Progesterone Receptor (PR) Agonism Luciferase Follow-Up Assay (AID 2283937; active = hit-call score of the fitted dose curve at least 0.9, where 1 is the maximum; inactive = score below 0.9). The method in brief: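 HEK293-PR-A-luc cells, pre-cultured 5 days in medium with 10% charcoal-stripped FBS, were seeded at 3,000 cells/well, rested 5 h at 37C, then exposed to compounds 16 h at 37C; luciferase read by ONE-Glo luminescence after 30 min.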
Sequence of PGR (gene 5241) (P06401 whole entry, looked up): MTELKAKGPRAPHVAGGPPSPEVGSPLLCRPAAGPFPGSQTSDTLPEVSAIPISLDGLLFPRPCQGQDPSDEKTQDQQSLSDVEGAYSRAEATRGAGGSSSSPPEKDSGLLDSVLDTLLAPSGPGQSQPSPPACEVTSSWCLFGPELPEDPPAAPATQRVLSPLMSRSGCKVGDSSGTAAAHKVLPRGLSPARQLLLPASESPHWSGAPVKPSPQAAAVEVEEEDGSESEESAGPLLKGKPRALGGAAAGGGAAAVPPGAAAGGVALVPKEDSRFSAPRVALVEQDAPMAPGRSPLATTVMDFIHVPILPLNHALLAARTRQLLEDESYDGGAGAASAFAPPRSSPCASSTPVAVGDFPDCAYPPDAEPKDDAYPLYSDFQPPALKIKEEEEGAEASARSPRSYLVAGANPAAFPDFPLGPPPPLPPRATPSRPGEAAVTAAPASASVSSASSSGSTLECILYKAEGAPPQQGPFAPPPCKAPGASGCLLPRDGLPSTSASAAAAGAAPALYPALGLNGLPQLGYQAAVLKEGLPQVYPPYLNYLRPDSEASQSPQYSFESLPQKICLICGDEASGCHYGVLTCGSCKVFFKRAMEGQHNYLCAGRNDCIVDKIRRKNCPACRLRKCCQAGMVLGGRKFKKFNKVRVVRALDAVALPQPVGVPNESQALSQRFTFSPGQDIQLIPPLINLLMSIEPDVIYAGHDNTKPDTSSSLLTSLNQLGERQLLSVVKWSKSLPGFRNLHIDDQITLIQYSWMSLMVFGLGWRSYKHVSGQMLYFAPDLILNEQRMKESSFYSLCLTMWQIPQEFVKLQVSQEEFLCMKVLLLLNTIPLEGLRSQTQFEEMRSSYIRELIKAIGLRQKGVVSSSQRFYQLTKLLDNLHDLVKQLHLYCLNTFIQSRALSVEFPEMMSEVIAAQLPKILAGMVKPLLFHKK

Assay [2] shares this target. The assay can be described thus: TOX21_PR_LUC_Followup_Antagonist: Tox21 HEK293 Progesterone Receptor (PR) Antagonism Luciferase Follow-Up Assay (AID 2283938).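 Note: curve fitted upward as signal gain over DMSO baseline despite antagonist label.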 The method in brief: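 Cells are grown 5 days in charcoal-stripped-FBS assay medium, plated, left 5 h, then dosed with compound and incubated 16 h. ONE-Glo reagent is added and luminescence read after 30 min.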

The target of assay [3] is Thyroid hormone receptor alpha (Rattus norvegicus) + Thyroid hormone receptor beta (Rattus norvegicus) (UniProt P18113+P63059). The assay can be described thus: TOX21_TR_LUC_GH3_Agonist_Followup: Tox21 GH3 Thyroid Hormone Receptor Agonism Luciferase Follow-Up Assay (AID 2283939). The method in brief:
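Rat GH3 cells (1,500/well) in serum-free assay medium, treated with 15-point series, 92 uM to 5 nM final, for 24 h at 37C. Luciferase via ONE-Glo luminescence; gain of signal fitted against DMSO, T3 positive control.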

The target in assay [4] is THRA (gene 7067) (UniProt P10827). The assay can be described thus: TOX21_TRA_COA_Agonist_Followup_ratio: Tox21 Thyroid Hormone Receptor alpha Agonism through Coactivator Recruitment Follow-Up Assay, Ratio (AID 2283948; active = hit-call score of the fitted dose curve at least 0.9, where 1 is the maximum; inactive = score below 0.9). The method in brief:
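Follow-up specificity assay in which TRα ligand-binding domain, expressed as a GST fusion, recruits a fluorescein-labelled SRC-2 peptide. Energy transfer from a terbium anti-GST antibody gives the acceptor/donor ratio, fitted upward relative to DMSO.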

Assay [5] deals with THRB (gene 7068) (UniProt P10828). Put plainly: TOX21_TRB_BLA_Agonist_Followup_ratio: Tox21 Thyroid Hormone Receptor beta Agonism Beta-lactamase (BLA) Follow-Up Assay, Ratio (AID 2283954). A digest of the protocol: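 Human TRβ LBD–GAL4 DBD fusion in GeneBLAzer UAS-bla HEK293T cells; 11 concentrations in triplicate, 18 h at 37°C/5% CO2, T3 as agonist control. CCF4-AM substrate 2 h at room temperature; 460:530 nm ratio fitted for gain of signal versus DMSO.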
Sequence of THRB (gene 7068) (P10828 whole entry, looked up, the tested form may be a part): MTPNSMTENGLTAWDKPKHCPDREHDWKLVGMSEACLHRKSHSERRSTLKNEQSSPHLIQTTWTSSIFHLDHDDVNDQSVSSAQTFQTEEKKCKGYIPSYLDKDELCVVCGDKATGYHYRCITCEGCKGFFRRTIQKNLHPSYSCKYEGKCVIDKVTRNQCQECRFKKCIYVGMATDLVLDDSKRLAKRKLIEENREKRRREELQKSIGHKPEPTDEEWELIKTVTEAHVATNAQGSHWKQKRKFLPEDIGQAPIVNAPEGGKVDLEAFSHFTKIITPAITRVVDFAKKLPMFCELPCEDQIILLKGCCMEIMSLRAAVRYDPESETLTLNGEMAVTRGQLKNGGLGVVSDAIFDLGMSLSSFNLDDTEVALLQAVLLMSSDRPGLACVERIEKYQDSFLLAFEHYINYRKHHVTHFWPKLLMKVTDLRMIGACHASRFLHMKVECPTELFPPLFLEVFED

Assay [6] has the same target. Put plainly: TOX21_TRB_COA_Agonist_Followup_ratio: Tox21 Thyroid Hormone Receptor beta Agonism through Coactivator Recruitment Follow-Up Assay, Ratio (AID 2283963; active = hit-call score of the fitted dose curve at least 0.9, where 1 is the maximum; inactive = score below 0.9). The method in brief: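 GST-TRb LBD 5.0 nM + 0.10% BSA + cpd; add fluorescein-SRC-2 200 nM / Tb anti-GST Ab 2 nM; TR-FRET ex 340, em 520:495; norm DMSO 0%, T3 100%.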
Assay [7] concerns the target Retinoic acid receptor RXR-alpha (Homo sapiens) (UniProt P19793). Put plainly: TOX21_TR_RXR_BLA_Agonist_Followup_ratio: Tox21 Thyroid Hormone Receptor beta Retinoid X Receptor alpha (RXRa) Agonism Beta-lactamase (BLA) Follow-Up Assay, Ratio (AID 2283968). The method in brief:
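RXRa-UAS-bla HEK293T cells (GAL4 beta-lactamase reporter) were treated with compounds at 11 concentrations in triplicate for 16 h at 37C/5% CO2, then loaded with CCF4-AM substrate for 2 h at room temperature; activity is the 460:530 nm ratio versus DMSO baseline.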

A short description of assay [8]: TOX21_TR_RXR_BLA_Agonist_Followup_viability: Viability Assessment in the Tox21 Thyroid Hormone Receptor beta Retinoid X Receptor alpha (RXRa) Agonism Beta-lactamase (BLA) Follow-Up Assay (AID 2283970). The method in brief:
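RXRa-UAS-bla HEK293T cells seeded at 2,500/well in phenol red-free DMEM with 2% charcoal-stripped FBS, exposed to compound 16h at 37C/5% CO2 in qHTS. Viability read by CellTiter-Glo ATP luminescence; bidirectional fitting against DMSO baseline, signal loss indicating cytotoxicity.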

A short description of assay [9]: TOX21_PR_LUC_Followup_Antagonist_viability: Viability Assessment in the Tox21 HEK293 Progesterone Receptor (PR) Antagonism Luciferase Follow-Up Assay (AID 2283940). A digest of the protocol:
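HEK293-PR-A-luc cells, precultured 5 days in assay medium with 10% charcoal-stripped FBS, were seeded at 3,000 cells/well, treated with compounds in DMSO for 16 h at 37C, and viability was read as cellular ATP by CellTiter-Glo luminescence.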

Assay [10] has as its target THRA (gene 7067) (UniProt P10827). Put plainly: TOX21_TRA_COA_Antagonist_Followup_ratio: Tox21 Thyroid Hormone Receptor alpha Antagonism through Coactivator Recruitment Follow-Up Assay, Ratio (AID 2283953). The method in brief:
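This follow-up to the GH3 luciferase screen checks specificity in a cell-free format. It measures SRC-2 coactivator peptide binding to TRα LBD by TR-FRET and scores loss of ratio signal relative to DMSO.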

Assay [11] concerns the target THRB (gene 7068) (UniProt P10828). The assay can be described thus: TOX21_TRB_BLA_Antagonist_Followup_ratio: Tox21 Thyroid Hormone Receptor beta Antagonism Beta-lactamase (BLA) Follow-Up Assay, Ratio (AID 2283958). A digest of the protocol:
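GAL4-DBD/human TRβ-LBD fusion in GeneBLAzer UAS-bla HEK293T cells, 3,000 cells/well in phenol red-free DMEM with 2% charcoal-stripped FBS; compounds at 11 concentrations in triplicate, 18 h at 37C. CCF4-AM substrate 2 h, 460:530 nm ratio relative to DMSO.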

Assay [12] can be described thus: TOX21_TRB_BLA_Antagonist_Followup_viability: Viability Assessment in the Tox21 Thyroid Hormone Receptor beta Antagonism Beta-lactamase (BLA) Follow-Up Assay (AID 2283961). The method in brief:
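TRβ-bla HEK293T (human TRβ LBD fused to GAL4 DBD), 3,000 cells/well, 2% charcoal-stripped FBS, phenol red-free medium; 18 h compound exposure, 37C; CellTiter-Glo 30 min RT; luminescence, loss-of-signal readout.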

Assay [13] concerns the target THRB (gene 7068) (UniProt P10828). Put plainly: TOX21_TRB_COA_Antagonist_Followup_ratio: Tox21 Thyroid Hormone Receptor beta Antagonism through Coactivator Recruitment Follow-Up Assay, Ratio (AID 2283967). The method in brief:
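Cell-free TR-FRET coactivator recruitment with GST-tagged TRβ LBD (5.0 nM) and fluorescein-labeled SRC-2 peptide (200 nM) detected by terbium anti-GST antibody (2 nM). The 520:495 nm emission ratio was normalized to DMSO (0%) and T3 (100%).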

The target in assay [14] is Retinoic acid receptor RXR-alpha (Homo sapiens) (UniProt P19793). The assay can be described thus: TOX21_TR_RXR_BLA_Antagonist_Followup_ratio: Tox21 Thyroid Hormone Receptor beta Retinoid X Receptor alpha (RXRa) Antagonism Beta-lactamase (BLA) Follow-Up Assay, Ratio (AID 2283972). The method in brief: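 HEK293T RXRa-bla, 2% charcoal-stripped FBS medium, 16 h compound exposure at 37C, qHTS 11 conc x3. CCF4 FRET ratio ch2/ch1 (460:530), DMSO = baseline, loss-of-signal fit.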
Sequence of Retinoic acid receptor RXR-alpha (Homo sapiens) (P19793 whole entry, looked up, the tested form may be a part): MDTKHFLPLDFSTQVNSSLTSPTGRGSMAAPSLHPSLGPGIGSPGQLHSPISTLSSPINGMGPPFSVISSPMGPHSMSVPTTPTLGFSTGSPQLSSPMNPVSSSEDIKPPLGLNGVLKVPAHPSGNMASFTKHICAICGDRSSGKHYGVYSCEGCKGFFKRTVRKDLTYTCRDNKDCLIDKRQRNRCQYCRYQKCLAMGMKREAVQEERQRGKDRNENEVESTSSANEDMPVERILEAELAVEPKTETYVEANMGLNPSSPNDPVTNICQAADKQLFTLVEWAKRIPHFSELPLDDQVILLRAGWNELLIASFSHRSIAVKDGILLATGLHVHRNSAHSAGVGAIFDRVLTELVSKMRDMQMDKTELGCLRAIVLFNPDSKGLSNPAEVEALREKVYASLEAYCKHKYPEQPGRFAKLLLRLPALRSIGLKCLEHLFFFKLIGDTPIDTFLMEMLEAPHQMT

Records with an inconclusive call do not appear. The source made the active and inactive calls. Rule for the calls, unless noted: active = hit-call score of the fitted dose curve at least 0.9, where 1 is the maximum; inconclusive = response in the unintended direction; inactive = score below 0.9.

Sequence of THRA (gene 7067) (P10827 whole entry, looked up, the tested form may be a part): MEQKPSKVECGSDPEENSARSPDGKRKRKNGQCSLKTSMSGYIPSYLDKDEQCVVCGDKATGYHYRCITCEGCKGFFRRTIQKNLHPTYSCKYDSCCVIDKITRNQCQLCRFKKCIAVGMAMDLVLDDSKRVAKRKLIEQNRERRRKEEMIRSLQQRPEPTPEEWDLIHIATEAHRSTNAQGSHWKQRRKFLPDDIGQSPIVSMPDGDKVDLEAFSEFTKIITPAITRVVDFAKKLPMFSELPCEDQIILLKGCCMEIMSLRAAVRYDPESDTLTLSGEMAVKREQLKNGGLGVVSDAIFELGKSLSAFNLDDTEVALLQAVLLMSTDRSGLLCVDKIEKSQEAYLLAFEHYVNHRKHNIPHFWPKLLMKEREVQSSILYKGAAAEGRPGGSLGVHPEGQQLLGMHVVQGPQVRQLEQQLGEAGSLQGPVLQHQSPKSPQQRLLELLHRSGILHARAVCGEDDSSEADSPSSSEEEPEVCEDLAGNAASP
Sequence of Thyroid hormone receptor alpha (Rattus norvegicus) + Thyroid hormone receptor beta (Rattus norvegicus) (P63059 whole entry, looked up): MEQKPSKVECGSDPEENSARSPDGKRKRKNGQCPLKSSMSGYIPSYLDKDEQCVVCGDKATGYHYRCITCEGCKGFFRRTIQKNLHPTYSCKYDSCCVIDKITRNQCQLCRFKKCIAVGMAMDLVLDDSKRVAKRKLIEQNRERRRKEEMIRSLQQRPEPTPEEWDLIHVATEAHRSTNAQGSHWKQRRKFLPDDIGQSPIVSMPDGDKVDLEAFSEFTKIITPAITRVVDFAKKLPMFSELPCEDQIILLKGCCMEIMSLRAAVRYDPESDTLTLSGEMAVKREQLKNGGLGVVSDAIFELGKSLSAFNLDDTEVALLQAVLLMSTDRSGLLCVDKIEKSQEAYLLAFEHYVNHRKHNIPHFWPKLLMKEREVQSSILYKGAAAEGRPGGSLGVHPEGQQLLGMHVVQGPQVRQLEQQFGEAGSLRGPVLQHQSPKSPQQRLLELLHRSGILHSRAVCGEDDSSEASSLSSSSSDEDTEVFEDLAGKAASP
Sequence of Thyroid hormone receptor alpha (Rattus norvegicus) + Thyroid hormone receptor beta (Rattus norvegicus) (P18113 whole entry, looked up): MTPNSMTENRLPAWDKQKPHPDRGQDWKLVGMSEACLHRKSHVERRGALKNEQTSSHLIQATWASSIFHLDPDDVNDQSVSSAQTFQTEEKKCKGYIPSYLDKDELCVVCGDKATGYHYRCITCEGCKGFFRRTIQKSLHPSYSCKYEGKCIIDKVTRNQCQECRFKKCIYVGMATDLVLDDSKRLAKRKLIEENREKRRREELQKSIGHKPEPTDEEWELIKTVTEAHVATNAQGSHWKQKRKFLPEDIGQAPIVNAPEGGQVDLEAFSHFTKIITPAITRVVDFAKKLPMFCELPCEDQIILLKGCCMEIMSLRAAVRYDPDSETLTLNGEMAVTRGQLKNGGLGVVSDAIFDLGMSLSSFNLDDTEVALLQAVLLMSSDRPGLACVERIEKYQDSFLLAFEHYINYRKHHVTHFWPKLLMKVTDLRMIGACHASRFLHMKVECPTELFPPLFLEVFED

As to `c1ccc2cc3c(ccc4ccccc43)cc2c1`, the molecule was called inactive with PGR (gene 5241) [1].

For the molecule `CC[C@H](c1ccc(O)cc1)[C@@H](CC)c1ccc(O)cc1`, the molecule was called inactive with PGR (gene 5241) [1]. For the same molecule, in the assay with PGR (gene 5241) [2], the AC50 is 16200 nM (active).

For `O=C(O)Cc1cc(I)c(Oc2cc(I)c(O)c(I)c2)c(I)c1`, the AC50 is 6.68 nM (active) in [3]; 276 nM (active) with THRA (gene 7067) [4]; 24.2 nM (active) with THRB (gene 7068) [5]; 246 nM (active) with THRB (gene 7068) [6]; 31500 nM (active) in [7]. In addition, the molecule was classed as inactive in [8].

For `CC(C)(C)c1cc(C(C)(C)C)c(O)c(C(C)(C)C)c1`, the outcome (in assay [3]; with THRA (gene 7067) [4]; with THRB (gene 7068) [5]; with THRB (gene 7068) [6]; in assay [8]) was inactive. For the same molecule, the AC50 in assay [7] was 59600 nM (active).

For `C[C@@H]1C[C@H]2[C@@H]3CCC4=CC(=O)C=C[C@]4(C)[C@@]3(F)[C@@H](O)C[C@]2(C)[C@@]1(O)C(=O)COP(=O)(O)O`, the molecule was called inactive in [9].

Take `C#C[C@]1(O)CC[C@H]2[C@@H]3CCC4=CC(=O)CC[C@@H]4[C@H]3CC[C@@]21C`: the outcome (in the assay with THRA (gene 7067) [10]; in the assay with THRB (gene 7068) [11]; in assay [12]; in the assay with THRB (gene 7068) [13]; in [14]) was inactive.

As usually defined, the AC50 is the concentration giving half of the maximal activity seen.

These data come from PubChem BioAssay (EPA / NIEHS).
